C diff HTS: C. difficile growth inhibition | Clostridium difficile clinical isolate growth, OD600, 24 h; active compounds read low | growth activity, negative = inhibition, % at 16 µg/mL (by protocol) | actives 0.25% (n = 86,000) | AID 1259249;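 active = mean growth activity at or below -80% and every replicate also at or below -80%; inconclusive = mean at or below -80% but some replicate above -80%; inactive = mean growth activity above -80%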;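 also: 0% = DMSO wells and -100% = levofloxacin 16 µg/mL wells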
T cruzi growth-1: inhibitors of T. cruzi proliferation | AID 624255 | inhibition, % at 8.34 µM | actives 5.9% (n = 77,000) | T. cruzi beta-gal in NIH3T3, GalScreen luminescence, 90 h;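 active = mean inhibition above about 93%, with at least 55% of replicates each passing it, limit read from the data, passing the limit was not always enough; inconclusive = only one of those two conditions holds; inactive = neither condition holds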
T cruzi growth-2: inhibitors of T. cruzi proliferation; shares compounds with T cruzi growth-1; T. cruzi beta-gal in NIH3T3, GalScreen luminescence, 90 h; inhibition, % at 8.35 µM; actives 72% (n = 5,600); AID 651739;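 active = mean replicate inhibition above about 95% and at least 55% of replicates individually reaching it, limit read from the data; inconclusive = only one of the two criteria is met; inactive = neither criterion is met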
T cruzi growth-3: inhibitors of T. cruzi proliferation; shares compounds with T cruzi growth-1; T. cruzi beta-gal in NIH3T3, GalScreen luminescence, 90 h; inhibition, % at 2.09 µM; actives 21% (n = 5,600);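 active = mean inhibition above about 95%, with at least 55% of replicates also reaching it, limit read from the data; inconclusive = meets just one of the two conditions; inactive = meets neither condition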;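 also: plate controls were neutral control median for no effect and positive control median for full effect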
3T3 cytotox: cytotoxicity in mouse NIH/3T3 fibroblasts; shares compounds with T cruzi growth-1; NIH/3T3 viability, CellTiter-Glo ATP luminescence, 90 h; actives 14% (n = 5,600); cytotoxicity (signal decrease), % at 8.35 µM; AID 651742;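 active = mean signal decrease across replicates above about 35% based on untreated-well scatter, with enough replicates individually passing, limit read from the data; inconclusive = no rule stated though some were filed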;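 also: 0% = median of neutral control wells and 100% = median of positive control wells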
NIH3T3 tox 2: cytotoxicity in mouse NIH/3T3 fibroblasts | AID 651744 | inhibition, % at 24.9 µM | NIH/3T3 viability, CellTiter-Glo ATP luminescence, 90 h | actives 56% (n = 5,600) | shares compounds with T cruzi growth-1;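 active = mean loss of cell viability signal at or above a set limit, and enough replicates individually reaching it; inconclusive = meets only the mean limit or only the replicate share; inactive = meets neither condition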;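 also: 0% = median of neutral control wells and 100% = median of positive control wells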
Active calls of the source: *; ? = inconclusive; nt = not tested or not shown. Many of the other results were omitted from the sample, so hits are more common in it than they were.

SMILES | C diff HTS | T cruzi growth-1 | T cruzi growth-2 | T cruzi growth-3 | 3T3 cytotox | NIH3T3 tox 2
O=C(Nc1ccccc1F)N1CCCCN2[C@H](CO)[C@@H](c3ccc(C#Cc4ccccc4)cc3)[C@@H]2C1 | -2 | 94 | nt | nt | nt | nt
C[C@@H]1CN([C@@H](C)CO)C(=O)c2cc(NS(C)(=O)=O)ccc2O[C@@H](C)CCCCO[C@@H]1CN(C)C(=O)Nc1ccc(F)cc1 | 12 | 31 | nt | nt | nt | nt
C[C@@H]1CCCCO[C@@H](CN(C)C(=O)Nc2ccc(C(F)(F)F)cc2)[C@H](C)CN([C@@H](C)CO)C(=O)c2cc(NS(=O)(=O)c3ccccc3)ccc2O1 | 7 | ? | 96* | 113* | 15 | 14
C[C@@H]1CN([C@@H](C)CO)C(=O)c2cc(NC(=O)Nc3ccc4c(c3)OCO4)ccc2O[C@@H](C)CCCCO[C@H]1CN(C)Cc1ccc(C(F)(F)F)cc1 | nt | 81 | nt | nt | nt | nt
C[C@H]1CN([C@@H](C)CO)C(=O)c2cc(NS(=O)(=O)c3ccc(F)cc3)ccc2O[C@@H]1CN(C)Cc1ccc(-c2ccccc2)cc1 | 18 | ? | 106* | 46 | 2 | 103*
O=C(O)[C@@H]1[C@@H](CO)[C@@H]2Cn3c(ccc(-c4ccc(F)cc4)c3=O)[C@@H]2N1CCc1ccccc1 | 3 | 18 | nt | nt | nt | nt
CCCNC(=O)N1[C@@H](C#N)[C@@H](c2ccc(-c3cccc(OC)c3)cc2)[C@@H]1CO | 7 | 98* | 99* | 39 | 16 | 51*
C[C@@H]1CCCCO[C@H](CN(C)Cc2ccc(Cl)c(Cl)c2)[C@@H](C)CN([C@H](C)CO)C(=O)c2cc(NC(=O)Nc3cccc4ccccc34)ccc2O1 | 0 | ? | 111* | 75 | -1 | -12
O=C(C[C@H]1CC[C@@H]2[C@H](COC[C@H](O)CN2C(=O)c2ccc(F)cc2)O1)N1CCOCC1 | nt | -19 | nt | nt | nt | nt
COc1ccc(CN(C)C[C@H]2OCCCC[C@H](C)Oc3ccc(NC(=O)Nc4ccc(OC)cc4)cc3C(=O)N([C@@H](C)CO)C[C@@H]2C)cc1 | nt | 110* | 112* | 63 | 15 | 104*
C[C@H]1CN([C@@H](C)CO)S(=O)(=O)c2ccc(C#CC3CC3)cc2O[C@H]1CN(C)C(=O)c1cnccn1 | 0 | 27 | nt | nt | nt | nt
N#C[C@H]1[C@H](c2ccc(C3=CCCC3)cc2)[C@H](CO)N1C(=O)C1CC1 | -2 | 102* | 96* | 50 | 8 | 15
CCc1csc(N2[C@@H](C#N)[C@@H](c3ccc(C#Cc4ccc(F)cc4)cc3)[C@@H]2CO)n1 | 8 | 94 | nt | nt | nt | nt
C[C@@H]1CCCCO[C@@H](CN(C)Cc2ccc(C(F)(F)F)cc2)[C@@H](C)CN([C@H](C)CO)C(=O)c2cc(NC(=O)Nc3ccc4c(c3)OCO4)ccc2O1 | nt | 100* | 101* | 21 | -9 | -10
Cc1cccc(S(=O)(=O)N2CCCCN3[C@H](C2)[C@H](c2ccc(C#C[C@H](C)O)cc2)[C@@H]3CO)c1 | 16 | 110* | 110* | 63 | 41* | 14
C[C@@H]1CN([C@@H](C)CO)C(=O)c2cc(NC(=O)Cc3cn(C)c4ccccc34)ccc2O[C@H]1CN(C)Cc1ccc(Cl)c(Cl)c1 | nt | ? | 105* | 54 | 13 | 6
C[C@@H]1CN([C@@H](C)CO)C(=O)c2cc(NC(=O)Nc3ccccc3)ccc2O[C@@H](C)CCCCO[C@@H]1CN(C)C(=O)Nc1ccc2c(c1)OCO2 | 3 | 11 | nt | nt | nt | nt
COc1ccccc1C#Cc1ccc2c(c1)[C@@H]1[C@@H](CCN1C(=O)c1ccc(F)cc1)[C@@H](CO)N2 | 37 | 79 | nt | nt | nt | nt
CCCNC(=O)N[C@H]1CC[C@H](CCn2cc(C3CCCC3)nn2)O[C@H]1CO | nt | -33 | nt | nt | nt | nt
C[C@H](CO)N1C[C@H](C)[C@@H](CN(C)C(=O)NC2CCCCC2)OCCCC[C@H](C)Oc2ccc(NC(=O)Nc3ccc(C(F)(F)F)cc3)cc2C1=O | -1 | 92 | nt | nt | nt | nt
C[C@H]1CCCCO[C@H](CN(C)C(=O)C2CCCCC2)[C@@H](C)CN([C@@H](C)CO)C(=O)c2cc(NC(=O)c3ccccc3)ccc2O1 | -12 | 40 | nt | nt | nt | nt
COc1ccccc1C#Cc1ccc2c(c1)[C@@H]1[C@@H](CCN1C(=O)c1ccccc1)[C@@H](CO)N2 | 74 | 104* | 106* | 90 | 16 | 21
N#C[C@H]1[C@H](c2ccccc2)[C@H](CO)N1C(=O)Cc1ccccc1 | 5 | 49 | nt | nt | nt | nt
O=C(C[C@H]1CC[C@H]2[C@@H](COC[C@H](O)CN2Cc2cccc(C(F)(F)F)c2)O1)NCc1ccc(Cl)cc1 | 34 | 128* | 107* | 54 | 25 | ?
CCC(=O)Nc1ccc2c(c1)C(=O)N(C)[C@H]1CC[C@@H](CC(=O)NCCCN(C)C)O[C@H]1CO2 | -2 | -20 | nt | nt | nt | nt
SMILES | C diff HTS | T cruzi growth-1 | T cruzi growth-2 | T cruzi growth-3 | 3T3 cytotox | NIH3T3 tox 2
C[C@H]1CN([C@@H](C)CO)C(=O)c2cc(C3=CCCC3)cnc2O[C@@H]1CN(C)C(=O)Nc1ccc(C(F)(F)F)cc1 | -1 | 82 | nt | nt | nt | nt
CN(C)C(=O)c1cccc(-c2ccc3c(c2)[C@@H]2[C@@H](CCN2C(=O)C2CCOCC2)[C@H](CO)N3)c1 | 2 | ? | 99* | 26 | -14 | -9
C[C@@H]1CCCCO[C@@H](CN(C)Cc2ccncc2)[C@@H](C)CN([C@H](C)CO)C(=O)c2cc(NC(=O)CCC(F)(F)F)ccc2O1 | -1 | -26 | nt | nt | nt | nt
CCc1csc(N2[C@H](C#N)[C@@H](c3ccc(-c4cccc(F)c4)cc3)[C@@H]2CO)n1 | 5 | 98* | 111* | 81 | 21 | 96*
COc1ccc(-c2ccc([C@H]3[C@@H](CO)N4C(=O)CN(Cc5ccccc5)C[C@@H]34)cc2)cc1 | 5 | nt | nt | nt | nt | nt
CCCC(=O)Nc1ccc2c(c1)OC[C@@H](C)N(C(=O)CC)C[C@H](C)[C@@H](OC)CN(C)C2=O | nt | -6 | nt | nt | nt | nt
COc1ccc2c3c(n(C)c2c1)[C@@H](CO)N(C(=O)CC1CC1)CC31CCN(C(=O)NC(C)C)CC1 | -4 | nt | nt | nt | nt | nt
Cc1ccc(S(=O)(=O)N(C)C[C@H]2OCCCC[C@H](C)Oc3ccc(NS(=O)(=O)c4ccc(F)cc4)cc3C(=O)N([C@H](C)CO)C[C@H]2C)cc1 | -1 | 116* | 98* | 72 | -33 | 40*
O=C(C[C@H]1CC[C@H]2[C@@H](COC[C@@H](O)CN2CC2CCOCC2)O1)NCC1CCCCC1 | -5 | 40 | nt | nt | nt | nt
C[C@H](CO)N1C[C@H](C)[C@@H](CN(C)Cc2cccc(C(=O)O)c2)Oc2cc(C3=CCCC3)ccc2S1(=O)=O | 0 | -41 | nt | nt | nt | nt
C[C@H](O)C#Cc1cnc2c(c1)C(=O)N([C@@H](C)CO)C[C@@H](C)[C@@H](CN(C)C(=O)c1ccccc1F)O2 | 3 | -2 | nt | nt | nt | nt
CN(C)C(=O)c1cccc(-c2ccc3c(c2)[C@@H]2[C@@H](CCN2C(=O)Cc2ccccn2)[C@@H](CO)N3C)c1 | 6 | 27 | nt | nt | nt | nt
COc1ccc(C#Cc2ccc([C@@H]3[C@@H](CO)N4CCCCN(S(=O)(=O)c5ccccc5)C[C@@H]34)cc2)cc1 | -7 | 71 | nt | nt | nt | nt
N#C[C@@H]1[C@H](c2ccccc2)[C@H](CO)N1S(=O)(=O)c1ccc(F)cc1 | -14 | 33 | nt | nt | nt | nt
O=C(C1CCCC1)N1CCCCN2[C@H](CO)[C@H](c3ccc(C#CC4(O)CCCC4)cc3)[C@H]2C1 | -9 | 104* | 109* | 89 | 13 | 30*

Screening results as filed in PubChem BioAssay.
